In PubChem BioAssay (NCATS) one finds Potency data, which are given here for 14 molecules.

Common to all, as to assay: qHTS profiling for inhibitors of Plasmodium falciparum proliferation (AID 504749); further: nearly all actives have a fitted effect of over 60% in size
Common to all, as to conditions: P. falciparum in erythrocytes, SYBR Green DNA, 72 h; series mostly up to 28.7 µM
(In general: qHTS replaces the single test concentration by a dilution series.)

In experiment [1] the test system is CP269. The procedure, abridged: (§1)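 Three-day growth assay of blood-stage parasites in erythrocytes (0.3% parasitemia, 2.5% hematocrit) at 37 C, 5% CO2, quantified by SYBR Green DNA staining after overnight detergent lysis.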
The subject of experiment [2] is CP286. The procedure, abridged: as §1
Experiment [3] deals with CP291. In a few lines: as §1
In experiment [4] the test system is CP297. In a few lines: as §1
For experiment [5], the system named is CP305. In a few lines:
as §1

The test system of experiment [6] is CP315. In a few lines: as §1
The subject of experiment [7] is CP325. In a few lines:
as §1

Experiment [8] concerns CP329. In a few lines:
as §1

Experiment [9] relates to CP335. The procedure, abridged: as §1
Experiment [10] relates to DFO2036. In a few lines: as §1
Experiment [11] concerns DIV14. The procedure, abridged:
as §1

Experiment [12] deals with DIV17. In a few lines:
as §1

Experiment [13] deals with DIV30. In a few lines: as §1
For experiment [14], the system named is Dd2. In a few lines: as §1
The subject of experiment [15] is ECU. In a few lines:
as §1

Experiment [16] has as its system FAB9. The procedure, abridged:
as §1

In experiment [17] the test system is GB4. The procedure, abridged: as §1
Experiment [18] concerns HB3. The procedure, abridged:
as §1

Experiment [19] has as its system ICS. In a few lines:
as §1

Experiment [20] concerns JCK. In a few lines: as §1

Inconclusive results are not listed. Calls of active or inactive are those of the source. The call rests on the fitted dose curve; in most records, active means well fitted inhibition curve with a large enough effect; inconclusive means small, poorly fitted or top-dose-only effect; inactive means flat fitted curve, though single readings scatter.
Potency means the concentration at half of the fitted maximal effect.

On to `CN1CCN(C(=O)O[C@H]2c3nccnc3C(=O)N2c2ccc(Cl)cn2)CC1`, for which the Potency entry in [1], in experiment [2], in experiment [3], in [4], in experiment [5] and in experiment [6] was “inactive” in each case. Besides, the Potency entry in experiment [7], in experiment [8], in experiment [9], in experiment [10], in [11] and in experiment [12] was “inactive” in each case. Moreover, the Potency entry in experiment [13], in experiment [14], in [15], in experiment [16], in experiment [17] and in [18] was “inactive” in each case. In addition, the Potency result in [19] and in [20] was “inactive” each time.

With `CC(=O)Nc1cc([As](=O)(O)O)ccc1O`, the Potency entry in [1], in experiment [2], in experiment [3], in [4], in experiment [5] and in experiment [6] was “inactive” in each case. Further, the Potency entry in [7], in [8], in [9], in experiment [10], in experiment [11] and in experiment [12] was “inactive” each time. For the same molecule, the Potency result in [13], in [14], in experiment [15], in [16], in [17] and in experiment [18] was “inactive” each time. In addition, the Potency result in experiment [19] and in experiment [20] was “inactive” throughout.

For `Clc1ccc(COC(Cn2ccnc2)c2ccc(Cl)cc2Cl)cc1` (centres undefined), the Potency in experiment [1] is 4.78 µM (active); in [2] it was 3.98 µM (active); in experiment [3] it was 7.57 µM (active); in [4], 3.79 µM (active); in experiment [5] it was 13.5 µM (active); in experiment [6], 15.1 µM (active). The Potency was 9.53 µM (active) in [7]; 10.7 µM (active) in experiment [8]; 4.26 µM (active) in experiment [9]; 2.51 µM (active) in experiment [10]; 1.9 µM (active) in experiment [11]; 1.51 µM (active) in experiment [12]. For the same molecule, the Potency in experiment [13] was 1.69 µM (active); in experiment [14] it was 2.82 µM (active); in experiment [15] it was 0.794 µM (active); in experiment [16] it was 11.2 µM (active); in experiment [17] it was 1.69 µM (active); in experiment [18], 3.98 µM (active). The values for the Potency in [19] and in experiment [20] were 0.631 µM (active) and 8.91 µM (active), respectively.

`CN1C(=S)CN=C(c2ccccc2)c2cc(Cl)ccc21`: the Potency entry in [1], in experiment [2], in experiment [3], in experiment [4], in experiment [5] and in experiment [6] was “inactive” throughout. Further, the Potency entry in experiment [7], in experiment [8], in [9], in [10], in experiment [11] and in experiment [12] was “inactive” in each case. Also, the Potency entry in [13], in experiment [14], in experiment [15], in experiment [16], in [17] and in experiment [18] was “inactive” each time. Further, the Potency entry in [19] and in [20] was “inactive” in each case.

On to `CCCC(C)(COC(N)=O)COC(=O)NC(C)C` (centres undefined), for which the Potency result in experiment [1], in [2], in [3], in experiment [4], in experiment [5] and in experiment [6] was “inactive” each time. Further, the Potency result in experiment [7], in experiment [8], in [9], in experiment [10], in [11] and in experiment [12] was “inactive” in each case. Also, the Potency result in experiment [13], in experiment [14], in [15], in experiment [16], in experiment [17] and in experiment [18] was “inactive” each time. Besides, the Potency result in experiment [19] and in experiment [20] was “inactive” each time.

Regarding `Oc1cccc2cccnc12`, the Potency result in experiment [1], in experiment [2], in experiment [3], in experiment [4], in experiment [5] and in experiment [6] was “inactive” throughout. For the same molecule, the Potency entry in [7], in experiment [8], in experiment [9], in experiment [10], in experiment [11] and in experiment [12] was “inactive” throughout. Moreover, the Potency result in experiment [13], in experiment [14], in experiment [15], in experiment [16], in experiment [17] and in experiment [18] was “inactive” in each case. Also, the Potency entry in [19] and in experiment [20] was “inactive” each time.

For the molecule `CC1NCCOC1c1ccccc1` (centres undefined), the Potency entry in experiment [1], in experiment [2], in experiment [3], in experiment [4], in [5] and in experiment [6] was “inactive” each time. Moreover, the Potency entry in experiment [7], in experiment [8], in experiment [9], in [10], in experiment [12] and in experiment [13] was “inactive” throughout. Further, the Potency result in experiment [14], in experiment [15], in experiment [16], in [18], in experiment [19] and in experiment [20] was “inactive” each time.

In the case of `NP(N)(=O)NC(=O)c1ccc(F)cc1`, the Potency result in experiment [1], in experiment [2], in experiment [3], in experiment [4], in experiment [5] and in experiment [6] was “inactive” throughout. Moreover, the Potency entry in [7], in [8], in experiment [9], in experiment [10], in experiment [11] and in [12] was “inactive” each time. For the same molecule, the Potency entry in experiment [13], in [14], in experiment [15], in [16], in experiment [17] and in experiment [18] was “inactive” each time. In addition, the Potency result in experiment [19] and in [20] was “inactive” throughout.

Regarding `CCCC1CCCCN1` (centres undefined), the Potency entry in [1], in [2], in [3], in experiment [4], in experiment [5] and in experiment [6] was “inactive” in each case. Besides, the Potency result in experiment [7], in [8], in experiment [9], in [10], in experiment [11] and in [12] was “inactive” throughout. Moreover, the Potency result in experiment [13], in experiment [14], in [15], in experiment [16], in [17] and in [18] was “inactive” each time. For the same molecule, the Potency entry in experiment [19] and in experiment [20] was “inactive” in each case.

With `CC[C@@H](CO)NC(=O)[C@@H]1C=C2c3cccc4[nH]cc(c34)C[C@H]2N(C)C1`, the Potency entry in experiment [1], in experiment [2], in experiment [3], in [4], in experiment [5] and in experiment [6] was “inactive” in each case. In addition, the Potency entry in experiment [7], in experiment [8], in [10], in [11], in experiment [12] and in experiment [13] was “inactive” in each case. Further, the Potency result in [14], in experiment [15], in [16], in [17], in [18] and in [19] was “inactive” in each case. Further, the Potency entry in experiment [20] is “inactive”.

As to `NCC1(CC(=O)O)CCCCC1`, the Potency result in experiment [1], in experiment [2], in experiment [3], in experiment [4], in experiment [5] and in experiment [6] was “inactive” each time. The Potency entry in experiment [7], in [8], in experiment [10], in experiment [11], in experiment [12] and in experiment [13] was “inactive” in each case. The Potency result in [14], in experiment [15], in experiment [16], in experiment [17], in experiment [18] and in [19] was “inactive” each time. Also, in experiment [20], the Potency entry was “inactive”.

For the molecule `C=C(C)[C@H]1Cc2c(ccc3c2O[C@@H]2COc4cc(OC)c(OC)cc4[C@@H]2C3=O)O1`, the Potency entry in experiment [2], in [4], in experiment [5], in [6], in experiment [7] and in experiment [8] was “inactive” each time. Further, the Potency result in experiment [10], in experiment [14], in experiment [15], in experiment [16], in [18] and in experiment [20] was “inactive” each time. Further, the Potency in [19] was 11.2 µM (active).

Consider `CCCN1CCC[C@@H]2Cc3[nH]ncc3C[C@H]21`, for which the Potency result in [1], in experiment [3], in experiment [4], in experiment [5], in experiment [6] and in [7] was “inactive” throughout. Further, the Potency result in experiment [8], in experiment [9], in [11], in experiment [12], in [13] and in experiment [17] was “inactive” in each case.

Turning to `O=C(O)c1ccc2[nH]cc(CCCCN3CC=C(c4ccccc4)CC3)c2c1`, the Potency result in [1], in experiment [2], in experiment [3], in experiment [5], in experiment [6] and in experiment [7] was “inactive” throughout. Further, the Potency entry in [8], in [9], in [10], in experiment [12], in [13] and in [14] was “inactive” in each case. Moreover, the Potency entry in experiment [15], in experiment [16], in [17], in [18], in experiment [19] and in experiment [20] was “inactive” each time.
